Hits are enriched below; roughly 2.2% of the tested compounds scored in any of these assays.
Ba/F3 V617F tox = loss of viability in JAK2V617F-driven Ba/F3 cells; actives 1.1% (n = 220,000); Ba/F3 EpoR-JAK2V617F viability, ATP luminescence; inhibition, % at 5.6 µM; AID 1446;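 active = inhibition above the campaign mean plus 3 SD over all tested compounds, cut at about 24% in these data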;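 also: cytokine-independent growth of Ba/F3 cells driven by EpoR plus mutant JAK2; 0% = DMSO-treated cells and 100% = JAK inhibitor I control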
KLF5 inh = kruppel-like factor 5 inhibition. DLD-1 KLF5 promoter-luciferase reporter, luminescence. inhibition, % at 5 µM. actives 0.23% (n = 290,000). AID 1700;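 active = inhibition above a per-plate limit of that plate's mean compound inhibition plus 3 SD, cut at about 60% in these data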;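 also: 0% = DMSO wells and 100% = LY294002 at 200 µM; higher means less KLF5 promoter-driven luciferase light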
APP transl inh = APP translation inhibition; AID 1285; actives 0.82% (n = 190,000); SH-SY5Y APP 5'UTR-luciferase reporter, luminescence; inhibition, % at 2 µM;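 active = inhibition above a set limit, derived from the sample mean plus 3 SD, cut at about 45% in these data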
IEC-6 cytotox = counter-screen for KLF5 inhibitors: cytotoxicity in IEC-6 cells | IEC-6 cytotoxicity, luminescence viability | inhibition, % at 5 µM | actives 0.78% (n = 290,000) | AID 1825;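 also: 0% = plate median of test compound wells and 100% = cytotoxic reference compound wells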
BaF3 parental = counter-screen for JAK2V617F inhibitors: parental Ba/F3 viability inhibitors; actives 1.1% (n = 220,000); AID 1486; CellTiter-Glo ATP luminescence; inhibition, % at 5.6 µM;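 active = inhibition above a per-campaign cutoff, the mean inhibition of all tested compounds plus 3 SD, cut at about 27% in these data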;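 also: 0% = DMSO wells and 100% = JAK Inhibitor I control wells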
aSyn UTR inh = 5' untranslated region of α-synuclein, MLPCN primary screen; alpha-synuclein 5'UTR reporter, inhibitor activity; inhibition, % (tested at 7.5 µM); actives 0.82% (n = 300,000); AID 1813; in the data active = inhibition above about 60%;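 also: H4 neuroglioblastoma cells stably carrying SNCA 5'UTR luciferase fusion; 0% = DMSO wells and 100% = positive control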
IEC-6 tox confirm = confirmation of cytotoxic compounds in rat IEC-6 intestinal epithelial cells; shares compounds with IEC-6 cytotox; IEC-6 rat intestinal epithelial viability, luminescence; inhibition, % at 5 µM; actives 63% (n = 1,900); AID 1907;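 also: 0% = vehicle and 100% = reference cytotoxic drug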
* marks the source's active call; other numbers are inactive results; · = no result shown. Rule as the data show it, unless noted: active = inhibition above about 22%; inactive = the rest.

SMILES	Ba/F3 V617F tox	KLF5 inh	APP transl inh	IEC-6 cytotox	BaF3 parental	aSyn UTR inh	IEC-6 tox confirm
C=CCn1c(O)c(C(C)=NCc2cc(OC)cc(OC)c2)c(=O)[nH]c1=O	45*	-5	26	28*	28*	38	34*
COc1ccc(C2=CC(c3ccc(OC)c(OC)c3)c3c(c4ccccc4oc3=O)O2)cc1OC (centres undefined)	0	-2	·	28*	-1	-42	21
CCC(=NCCCN(CC)CC)c1c(O)n(-c2ccccc2)c(=O)[nH]c1=O	5	-1	-12	5	1	-1	·
Cc1ccnc(-n2c(C)nc3ccccc3c2=O)c1	2	-37	-35	8	7	-16	·
COc1ccc(NC2=NCCCS2)cc1OC	·	7	·	-4	·	-9	·
O=c1cccc2n1CC1CC2CN(c2ncnc3c2cnn3-c2ccccc2)C1 (centres undefined)	4	-15	-16	7	8	-13	·
Cc1nn(CC(C)C)c(Cl)c1C(=O)NC1CCC(C)CC1 (centres undefined)	·	·	·	·	·	-123	·
CC/C=C/CC(=O)N[C@@H](c1ccccc1)[C@@H](O)C(=O)O[C@H]1C[C@@]2(O)[C@@H](OC(=O)c3ccccc3)C3[C@](C)(C(=O)[C@H](OC(C)=O)C(=C1C)C2(C)C)[C@@H](O)C[C@H]1OC[C@@]31OC(C)=O (some centres undefined)	·	49	·	92*	·	77*	86*
C[C@@]1(CO)[C@H](O)CC[C@@]2(C)[C@H]1CC[C@H]1C[C@@H]3C[C@@]12CC[C@]3(O)CO	99*	23	83*	87*	91*	73*	80*
CCC(C)C(=O)N[C@@H](c1ccccc1)[C@@H](O)C(=O)O[C@H]1C[C@@]2(O)[C@@H](OC(=O)c3ccccc3)C3[C@](C)(C(=O)[C@H](OC(C)=O)C(=C1C)C2(C)C)[C@@H](O)C[C@H]1OC[C@@]31OC(C)=O (some centres undefined)	·	56	·	92*	·	103*	81*
Cc1c2ccncc2c(C)c2c1[nH]c1ccccc12	84*	4	67*	49*	74*	114*	49*
Cc1ccc(-c2cc(-c3ccc(C)cc3)[n+](C)o2)cc1	91*	-16	-20	25*	73*	-2	23*
Cc1nc2ccccc2c(=O)n1-c1ccc(Br)cn1	25*	-31	·	22*	51*	-176	-2
COc1ccc(OC)c(NC(=O)N2C[C@H]3C[C@@H](C2)c2cccc(=O)n2C3)c1	·	-21	·	-1	·	16	·
CC(=O)OC1(c2ccccc2)CCN(C)CC1(C)C (centres undefined)	5	1	14	7	2	-15	·
CC(=O)O[C@@]12CO[C@@H]1C[C@H](OC1OCC(O)C(O)C1O)[C@@]1(C)C(=O)[C@H](O)C3=C(C)[C@@H](OC(=O)[C@H](O)[C@@H](NC(=O)c4ccccc4)c4ccccc4)C[C@@](O)([C@@H](OC(=O)c4ccccc4)C12)C3(C)C (some centres undefined)	·	16	·	57*	·	-11	46*
C=CCn1c(O)c(C(C)=NCc2cccnc2)c(=O)[nH]c1=O	-3	-14	7	2	5	-1	·
FC(F)(F)C1=NC(C(F)(F)F)=NP(N2CCOCC2)(N2CCOCC2)=N1	-3	11	-17	0	0	18	·
CCCCCC(=O)N[C@@H](c1ccccc1)[C@@H](O)C(=O)O[C@H]1C[C@@]2(O)[C@@H](OC(=O)c3ccccc3)C3[C@](C)(C(=O)[C@H](O)C(=C1C)C2(C)C)[C@@H](OC1OCC(O)C(O)C1O)C[C@H]1OC[C@@]31OC(C)=O (some centres undefined)	·	17	·	68*	·	7	54*
COc1ccc2[nH]c(C)c(CCNCc3cc(OC)c(OC)c(OC)c3)c2c1	3	-12	-2	4	7	-3	·
CC/C(=C\C=C\[C@@H]1C=C[C@@H]2CCC[C@H]2[C@@H]1C(=O)c1ccc[nH]1)[C@@H]1O[C@@H]([C@@H](C)C(=O)O)CC[C@@H]1C	55*	12	-2	39*	31*	45	33*
O=[N+]([O-])NC1=NCCN1Cc1ccc(Cl)nc1	·	-22	·	48*	·	32	4
C=CCC1C(=O)NC(=S)NC1=O	2	5	0	6	0	4	·
COc1ccc(CNCCc2c(C)[nH]c3ccc(OC(F)(F)F)cc23)c(OC)c1	·	-12	·	38*	·	90*	22*

Assay outcomes deposited in PubChem BioAssay by several laboratories.
